Measured values reported in PubChem BioAssay (EPA / NIEHS).
Inconclusive results are not listed. Activity calls are given as the source filed them. The calls were made as follows, unless noted: active = hit-call score of the fitted dose curve at least 0.9, where 1 is the maximum; inactive = score below 0.9.

Columns and labels:
[1] = BSK_SAg_Proliferation: Cell Proliferation Assessment in the BioMAP Diversity Plus: SAg Assay (AID 2283095); settings: primary human HUVEC with PBMC;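 also: relative cell number as total protein by SRB absorbance in sub-confluent culture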
Summary of the method: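 HUVEC/PBMC co-culture, 96-well. TCA-fixed (10%), 0.1% SRB stain, A560 at 96 h. Protein content used as viability readout; bidirectional fitting vs DMSO control.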

[2] = BSK_SAg_SRB: Viability Assessment in the BioMAP Diversity Plus: SAg Assay (AID 2283096); settings: primary human HUVEC with PBMC;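 also: cells read one day after compound addition; hits may be either gain or loss of signal compared with DMSO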
Summary of the method: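 Compounds were added to a human vascular co-culture of umbilical vein endothelium and PBMC. After 24 h, parallel cultures were fixed with 10% TCA, stained with 0.1% sulforhodamine B and read at 560 nm. Gain or loss of signal was fitted relative to DMSO.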

[3] = target: human AKT serine/threonine Kinase 1 (AKT1), AKT1 (gene 207) (UniProt P31749); assay: NVS_ENZ_hAKT1: NovaScreen (NVS) Enzymatic Assay for human AKT serine/threonine Kinase 1 (AKT1) (AID 2283138; active = hit-call score of the fitted dose curve at least 0.9, where 1 is the maximum)
Summary of the method: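 Fluorescence and mobility-shift readout of kinase activity, taken 1 h post-dosing in a cell-free format with recombinant protein. Primary screen at 25 uM in duplicate; hits (e.g. 30% inhibition) retested in concentration series topping at 50 uM.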

[4] = target: human Casein Kinase 1-delta (CK1D), CSNK1D (gene 1453) (UniProt P48730); assay: NVS_ENZ_hCK1D: NovaScreen (NVS) Enzymatic Assay for human Casein Kinase 1-delta (CK1D) (AID 2283148; active = hit-call score of the fitted dose curve at least 0.9, where 1 is the maximum)
Summary of the method: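 Recombinant human CK1-delta, cell-free; fluorescent substrate with electrophoretic mobility-shift separation of product, read 1 h after dosing. Single 25 uM duplicate screen, then concentration-response up to 50 uM; loss of signal vs DMSO.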

[5] = target: human CYP2C9, CYP2C9 (gene 1559) (UniProt P11712); assay: NVS_ADME_hCYP2C9: NovaScreen (NVS) CYP450-related Enzyme Activity (ADME) Assay for human CYP2C9 (AID 2283108; active = hit-call score of the fitted dose curve at least 0.9, where 1 is the maximum)
Summary of the method: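 Recombinant human CYP2C9 expressed in SF9 cells, fluorogenic substrate, fluorescence read 0.75 h after dosing. Chemicals first run in duplicate at 10 uM, with actives followed in concentration series; loss of signal versus acetonitrile baseline.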

[6] = target: human AKT serine/threonine Kinase 2 (AKT2), AKT2 (gene 208) (UniProt P31751); assay: NVS_ENZ_hAKT2: NovaScreen (NVS) Enzymatic Assay for human AKT serine/threonine Kinase 2 (AKT2) (AID 2283141; active = hit-call score of the fitted dose curve at least 0.9, where 1 is the maximum)
Summary of the method: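 Cell-free fluorescence/electrophoretic mobility shift readout of recombinant human AKT2 activity, 1 h after chemical dosing. Duplicate primary screen at 25 uM, then singleton concentration-response up to 50 uM; loss of signal versus DMSO baseline.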

[7] = target: Cytochrome P450 2C19 (Homo sapiens) (UniProt P33261); assay: NVS_ADME_hCYP2C19: NovaScreen (NVS) CYP450-related Enzyme Activity (ADME) Assay for human CYP2C19 (AID 2283113; active = hit-call score of the fitted dose curve at least 0.9, where 1 is the maximum;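 also: potency for inhibition seen as loss of fluorescent signal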)
Summary of the method: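 Recombinant insect-cell-expressed enzyme, fluorescent substrate, 1 h after chemical addition, fluorescence intensity. Baseline = acetonitrile vehicle; activity scored as signal loss. Primary HTS single concentration 10 uM, duplicate; actives retested in concentration series.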

[8] = target: human Beta-secretase (BACE), BACE1 (gene 23621) (UniProt P56817); assay: NVS_ENZ_hBACE: NovaScreen (NVS) Enzymatic Assay for human Beta-secretase (BACE) (AID 2283140; active = hit-call score of the fitted dose curve at least 0.9, where 1 is the maximum;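 also: hits are inhibitors that reduce fluorescent substrate signal versus DMSO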)
Summary of the method: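 SF9-expressed enzyme, cell-free; fluorescent substrate readout after 1 h. Screened at 25 uM single concentration, duplicate; hits retested in concentration series. Activity relative to DMSO baseline, loss-of-signal.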

[9] = target: Cytochrome P450 3A4 (Homo sapiens) (UniProt P08684); assay: NVS_ADME_hCYP3A4: NovaScreen (NVS) CYP450-related Enzyme Activity (ADME) Assay for human CYP3A4 (AID 2283110; active = hit-call score of the fitted dose curve at least 0.9, where 1 is the maximum)
Summary of the method: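 Recombinant CYP3A4 from insect cells, fluorescence enzyme read-out, 0.33 h after chemical addition. Acetonitrile = negative control/baseline. Primary HTS: 10 uM in duplicate; actives re-tested in concentration series.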

[10] = target: human Caspase 8 (CASP8), CASP8 (gene 841) (UniProt Q14790); assay: NVS_ENZ_hCASP8: NovaScreen (NVS) Enzymatic Assay for human Caspase 8 (CASP8) (AID 2283146; active = hit-call score of the fitted dose curve at least 0.9, where 1 is the maximum)
Summary of the method: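 The primary screen tested compounds in duplicate at a single 25 uM concentration, with actives followed up in concentration series. Activity of recombinant (E. coli) protease was measured by fluorescence 1 h post-dose, as signal loss against DMSO.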

CDK2 (gene 1017) = CDK2 (gene 1017) (UniProt P24941); assay: NVS_ENZ_hCDK2: NovaScreen (NVS) Enzymatic Assay for human Cyclin-Cependent Kinase 2 (CDK2) (AID 2283144; active = hit-call score of the fitted dose curve at least 0.9, where 1 is the maximum)
Summary of the method: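 Compounds screened in duplicate at 25 uM, then in singleton concentration-response to a maximum of 50 uM, against recombinant CDK2; kinase activity read 1 hr after dosing by fluorescence with mobility-shift separation of substrate and product.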

[11] = target: human CYP2D6, CYP2D6 (gene 1565) (UniProt P10635); assay: NVS_ADME_hCYP2D6: NovaScreen (NVS) CYP450-related Enzyme Activity (ADME) Assay for human CYP2D6 (AID 2283107; active = hit-call score of the fitted dose curve at least 0.9, where 1 is the maximum)
Summary of the method: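 Fluorescence intensity read 1 h post-dosing; insect-cell-expressed recombinant protein with fluorogenic substrate, no cells. Activity is scored as signal loss relative to acetonitrile baseline, first at a single 10 uM concentration in duplicate, then as concentration series for confirmed actives.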

[12] = target: human Acid Phosphatase 1 (ACP1), ACP1 (gene 52) (UniProt P24666); assay: NVS_ENZ_hACP1: NovaScreen (NVS) Enzymatic Assay for human Acid Phosphatase 1 (ACP1) (AID 2283136; active = hit-call score of the fitted dose curve at least 0.9, where 1 is the maximum)
Summary of the method: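 Cell-free fluorescence read-out of phosphatase activity, substrate and product separated by mobility shift, taken 1.5 h after compound addition; protein produced in Sf9. Single 25 uM duplicate screen, followed by concentration series for actives, scored as signal loss relative to DMSO.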

Sequence of human Caspase 8 (CASP8), CASP8 (gene 841) (Q14790 whole entry, looked up): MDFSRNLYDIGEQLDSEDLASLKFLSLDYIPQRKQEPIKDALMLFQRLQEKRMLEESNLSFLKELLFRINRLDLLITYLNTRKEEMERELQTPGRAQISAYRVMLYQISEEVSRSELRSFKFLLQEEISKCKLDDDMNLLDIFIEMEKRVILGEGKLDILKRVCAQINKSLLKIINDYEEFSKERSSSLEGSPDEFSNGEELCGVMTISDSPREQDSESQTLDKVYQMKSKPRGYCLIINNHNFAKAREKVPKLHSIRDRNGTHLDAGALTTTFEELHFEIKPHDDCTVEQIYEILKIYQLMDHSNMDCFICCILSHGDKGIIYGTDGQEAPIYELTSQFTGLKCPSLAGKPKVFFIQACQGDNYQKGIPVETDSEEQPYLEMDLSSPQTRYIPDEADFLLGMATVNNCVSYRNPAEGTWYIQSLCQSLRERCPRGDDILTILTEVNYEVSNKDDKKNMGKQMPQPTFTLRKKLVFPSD
Sequence of human Casein Kinase 1-delta (CK1D), CSNK1D (gene 1453) (P48730 whole entry, looked up): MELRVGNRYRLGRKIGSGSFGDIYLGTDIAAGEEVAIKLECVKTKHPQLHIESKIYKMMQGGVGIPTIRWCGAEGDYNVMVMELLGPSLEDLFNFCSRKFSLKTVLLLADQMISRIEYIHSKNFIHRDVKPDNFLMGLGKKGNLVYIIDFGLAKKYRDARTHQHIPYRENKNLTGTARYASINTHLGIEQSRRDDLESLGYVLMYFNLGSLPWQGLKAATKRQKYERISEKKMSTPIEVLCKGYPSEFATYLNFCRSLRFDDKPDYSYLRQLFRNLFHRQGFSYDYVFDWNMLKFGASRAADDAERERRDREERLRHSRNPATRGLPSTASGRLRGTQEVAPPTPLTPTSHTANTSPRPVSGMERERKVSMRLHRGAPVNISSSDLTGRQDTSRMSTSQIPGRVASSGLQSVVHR
Sequence of human CYP2C9, CYP2C9 (gene 1559) (P11712 whole entry, looked up): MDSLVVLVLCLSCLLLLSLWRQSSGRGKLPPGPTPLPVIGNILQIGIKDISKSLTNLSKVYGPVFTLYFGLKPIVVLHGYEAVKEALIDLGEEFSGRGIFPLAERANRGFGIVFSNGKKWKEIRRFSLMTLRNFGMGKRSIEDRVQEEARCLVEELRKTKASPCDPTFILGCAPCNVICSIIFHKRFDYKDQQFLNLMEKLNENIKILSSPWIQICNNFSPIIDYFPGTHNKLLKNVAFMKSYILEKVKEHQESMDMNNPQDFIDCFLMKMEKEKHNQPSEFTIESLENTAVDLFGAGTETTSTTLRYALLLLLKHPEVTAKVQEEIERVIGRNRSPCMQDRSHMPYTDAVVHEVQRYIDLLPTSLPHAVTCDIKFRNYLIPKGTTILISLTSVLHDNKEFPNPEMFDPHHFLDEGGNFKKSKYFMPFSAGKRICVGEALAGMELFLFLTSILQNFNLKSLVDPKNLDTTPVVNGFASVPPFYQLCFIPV
Sequence of human AKT serine/threonine Kinase 1 (AKT1), AKT1 (gene 207) (P31749 whole entry, looked up): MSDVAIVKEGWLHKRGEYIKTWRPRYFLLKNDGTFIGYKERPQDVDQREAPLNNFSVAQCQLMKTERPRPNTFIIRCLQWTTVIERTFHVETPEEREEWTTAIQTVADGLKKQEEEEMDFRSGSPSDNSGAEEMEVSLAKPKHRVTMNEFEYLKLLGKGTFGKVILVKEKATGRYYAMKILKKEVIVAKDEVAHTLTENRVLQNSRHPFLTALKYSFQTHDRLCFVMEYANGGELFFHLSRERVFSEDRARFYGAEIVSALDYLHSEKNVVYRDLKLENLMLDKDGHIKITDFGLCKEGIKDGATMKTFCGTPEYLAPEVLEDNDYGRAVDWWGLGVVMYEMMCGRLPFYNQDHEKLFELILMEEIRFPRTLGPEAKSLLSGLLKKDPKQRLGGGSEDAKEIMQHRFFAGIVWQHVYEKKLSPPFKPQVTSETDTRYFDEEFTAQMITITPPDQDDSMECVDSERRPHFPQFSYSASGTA
Sequence of human Beta-secretase (BACE), BACE1 (gene 23621) (P56817 whole entry, looked up): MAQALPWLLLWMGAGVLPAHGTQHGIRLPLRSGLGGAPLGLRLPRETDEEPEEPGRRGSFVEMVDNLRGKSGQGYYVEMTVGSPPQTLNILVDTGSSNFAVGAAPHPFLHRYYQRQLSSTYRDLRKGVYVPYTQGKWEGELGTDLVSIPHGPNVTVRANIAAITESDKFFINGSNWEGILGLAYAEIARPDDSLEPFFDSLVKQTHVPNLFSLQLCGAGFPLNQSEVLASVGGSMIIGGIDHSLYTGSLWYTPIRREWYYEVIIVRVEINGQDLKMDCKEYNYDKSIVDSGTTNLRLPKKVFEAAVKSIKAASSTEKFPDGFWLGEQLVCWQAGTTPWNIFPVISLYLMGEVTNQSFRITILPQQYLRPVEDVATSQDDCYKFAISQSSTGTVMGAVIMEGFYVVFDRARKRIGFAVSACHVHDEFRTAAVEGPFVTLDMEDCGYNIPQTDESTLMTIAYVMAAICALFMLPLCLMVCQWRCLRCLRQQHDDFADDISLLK
Sequence of human AKT serine/threonine Kinase 2 (AKT2), AKT2 (gene 208) (P31751 whole entry, looked up): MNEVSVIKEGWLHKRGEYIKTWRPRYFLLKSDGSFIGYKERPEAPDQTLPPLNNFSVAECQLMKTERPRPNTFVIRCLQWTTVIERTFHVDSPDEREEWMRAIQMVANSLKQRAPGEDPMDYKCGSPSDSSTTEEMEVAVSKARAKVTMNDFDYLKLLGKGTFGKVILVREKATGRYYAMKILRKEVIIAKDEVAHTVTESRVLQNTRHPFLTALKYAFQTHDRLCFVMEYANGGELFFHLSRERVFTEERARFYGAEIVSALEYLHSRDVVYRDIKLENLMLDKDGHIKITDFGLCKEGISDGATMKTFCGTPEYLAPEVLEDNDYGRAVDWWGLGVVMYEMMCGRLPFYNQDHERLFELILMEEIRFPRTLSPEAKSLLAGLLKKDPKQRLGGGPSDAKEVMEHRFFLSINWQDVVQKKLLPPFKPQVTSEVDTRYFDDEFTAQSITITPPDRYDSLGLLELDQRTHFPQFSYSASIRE
Sequence of Cytochrome P450 3A4 (Homo sapiens) (P08684 whole entry, looked up): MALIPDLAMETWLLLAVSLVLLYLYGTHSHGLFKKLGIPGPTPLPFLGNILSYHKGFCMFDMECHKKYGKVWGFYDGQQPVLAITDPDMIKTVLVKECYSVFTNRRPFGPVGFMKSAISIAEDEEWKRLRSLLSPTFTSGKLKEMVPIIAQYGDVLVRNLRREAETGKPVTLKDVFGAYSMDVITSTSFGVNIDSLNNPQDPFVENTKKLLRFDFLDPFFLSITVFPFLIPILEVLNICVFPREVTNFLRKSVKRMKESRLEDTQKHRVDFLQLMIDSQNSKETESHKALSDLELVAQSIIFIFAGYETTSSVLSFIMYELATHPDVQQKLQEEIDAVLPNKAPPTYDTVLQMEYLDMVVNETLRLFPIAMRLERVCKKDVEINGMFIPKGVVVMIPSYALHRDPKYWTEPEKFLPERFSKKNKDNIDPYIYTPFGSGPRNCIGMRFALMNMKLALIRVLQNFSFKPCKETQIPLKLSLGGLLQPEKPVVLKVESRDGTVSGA
Sequence of human CYP2D6, CYP2D6 (gene 1565) (P10635 whole entry, looked up): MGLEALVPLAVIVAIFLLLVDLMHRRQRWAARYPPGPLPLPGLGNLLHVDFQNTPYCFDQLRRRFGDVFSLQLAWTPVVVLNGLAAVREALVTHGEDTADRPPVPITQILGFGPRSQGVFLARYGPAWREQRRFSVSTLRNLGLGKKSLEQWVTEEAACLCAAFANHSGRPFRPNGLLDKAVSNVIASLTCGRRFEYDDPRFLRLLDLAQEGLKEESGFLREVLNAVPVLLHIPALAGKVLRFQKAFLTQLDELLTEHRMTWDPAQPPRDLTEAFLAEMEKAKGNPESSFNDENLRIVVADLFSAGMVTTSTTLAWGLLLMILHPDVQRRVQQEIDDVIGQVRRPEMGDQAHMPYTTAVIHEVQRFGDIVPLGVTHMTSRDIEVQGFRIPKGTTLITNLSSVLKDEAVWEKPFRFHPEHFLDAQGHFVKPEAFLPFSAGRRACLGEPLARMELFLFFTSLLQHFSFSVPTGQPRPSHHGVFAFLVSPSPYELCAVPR
Sequence of human Acid Phosphatase 1 (ACP1), ACP1 (gene 52) (P24666 whole entry, looked up): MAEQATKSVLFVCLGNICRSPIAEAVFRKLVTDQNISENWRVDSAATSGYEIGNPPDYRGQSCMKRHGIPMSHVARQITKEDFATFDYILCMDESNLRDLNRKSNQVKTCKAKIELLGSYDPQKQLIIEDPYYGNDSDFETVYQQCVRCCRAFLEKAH

O=C(O)c1cccc(Oc2ccccc2)c1
outcome [1]: inactive
outcome [2]: inactive
outcome [3]: inactive
outcome [4]: inactive

CC(C)CC(C)(O)C#CC(C)(O)CC(C)C (stereo not drawn)
outcome [1]: inactive
outcome [2]: inactive
outcome [3]: inactive

COc1ccc(/C=C/S(=O)(=O)NC(=O)c2ccc(C)cc2Cl)cc1
AC50 [1]: 6.54 µM (active)
outcome [2]: inactive
AC50 [5]: 12.7 µM (active)
AC50 [4]: 30.5 µM (active)

CC(C)CCCCCCCOC(=O)CCCCC(=O)OCCCCCCCC(C)C
outcome [1]: inactive
outcome [2]: inactive
outcome [6]: inactive

O=C(O)CC(O)C(=O)O (stereo not drawn)
outcome [1]: inactive
outcome [2]: inactive
AC50 [7]: 12.9 µM (active)

CCOCCOCCOCCO
outcome [1]: inactive
outcome [2]: inactive
outcome [3]: inactive

O=C1CCC(N2C(=O)c3ccccc3C2=O)C(=O)N1 (stereo not drawn)
outcome [1]: inactive
outcome [2]: inactive
outcome [8]: inactive

O=C(O)c1cccc(N(Cc2cccnc2)c2ccc(OC(F)F)c(OC(F)F)c2)c1
AC50 [1]: 7.83 µM (active)
outcome [2]: inactive
AC50 [5]: 6.14 µM (active)
AC50 [9]: 6.01 µM (active)
AC50 [7]: 4.98 µM (active)
AC50 [4]: 10.9 µM (active)

COCCOCCOCCOC
outcome [1]: inactive
outcome [2]: inactive
outcome [10]: inactive

COc1ccc(-n2nc(C(F)F)cc2-c2ccc(S(C)=O)cc2)cc1 (stereo not drawn)
outcome [1]: inactive
outcome [2]: inactive
AC50 [7]: 0.967 µM (active)

O=C(O)CCN(C1(C(=O)NO)CCCC1)S(=O)(=O)c1ccc(Oc2ccc(F)cc2)cc1
outcome [1]: inactive
outcome [2]: inactive
outcome [4]: inactive

C1=CCCC=CCCC=CCC1
outcome [1]: inactive
outcome [2]: inactive
outcome [4]: inactive

CC(C)CCO
outcome [1]: inactive
outcome [2]: inactive
outcome [10]: inactive

CNCc1ccc(NC(=O)c2c[nH]c3c2C(=O)CCC3)cc1
outcome [1]: inactive
outcome [2]: inactive
outcome [8]: inactive

CC[C@H](C)C(=O)O[C@H]1C[C@@H](C)C=C2C=C[C@H](C)[C@H](CC[C@@H]3C[C@@H](O)CC(=O)O3)[C@H]21
AC50 [1]: 4.5 µM (active)
AC50 [2]: 3.95 µM (active)
outcome [6]: inactive
outcome [10]: inactive

COc1ccc2sc(C(=O)Nc3nnn[nH]3)c(OC(C)C)c2c1
AC50 [1]: 11.9 µM (active)
AC50 [2]: 14.2 µM (active)
AC50 (CDK2 (gene 1017)): 10.1 µM (active)
AC50 [4]: 0.385 µM (active)

Cc1ccc(N)cc1O
AC50 [1]: 8.98 µM (active)
outcome [2]: inactive
AC50 [11]: 3.9 µM (active)
AC50 [5]: 5.95 µM (active)
AC50 [7]: 7.57 µM (active)
outcome [12]: inactive
outcome [3]: inactive
outcome [4]: inactive
